Only some compounds are listed: those with a hit (about 1% of all), similar ones and a draw of the others.
RXFP1 antag: antagonists of human relaxin receptor RXFP1. HEK293-RXFP1, relaxin-stimulated cAMP HTRF, 30 min; stronger effect = lower value. activity change, negative = inhibition, % at 57.5 µM. actives 0.59% (n = 350,000);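 active means activity change of -60% or lower, but not beyond a set lower limit; inconclusive means change between -60% and -40%, or beyond the set limit; inactive means change above -40%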
Target sequence (Q9HBX9 whole entry, looked up): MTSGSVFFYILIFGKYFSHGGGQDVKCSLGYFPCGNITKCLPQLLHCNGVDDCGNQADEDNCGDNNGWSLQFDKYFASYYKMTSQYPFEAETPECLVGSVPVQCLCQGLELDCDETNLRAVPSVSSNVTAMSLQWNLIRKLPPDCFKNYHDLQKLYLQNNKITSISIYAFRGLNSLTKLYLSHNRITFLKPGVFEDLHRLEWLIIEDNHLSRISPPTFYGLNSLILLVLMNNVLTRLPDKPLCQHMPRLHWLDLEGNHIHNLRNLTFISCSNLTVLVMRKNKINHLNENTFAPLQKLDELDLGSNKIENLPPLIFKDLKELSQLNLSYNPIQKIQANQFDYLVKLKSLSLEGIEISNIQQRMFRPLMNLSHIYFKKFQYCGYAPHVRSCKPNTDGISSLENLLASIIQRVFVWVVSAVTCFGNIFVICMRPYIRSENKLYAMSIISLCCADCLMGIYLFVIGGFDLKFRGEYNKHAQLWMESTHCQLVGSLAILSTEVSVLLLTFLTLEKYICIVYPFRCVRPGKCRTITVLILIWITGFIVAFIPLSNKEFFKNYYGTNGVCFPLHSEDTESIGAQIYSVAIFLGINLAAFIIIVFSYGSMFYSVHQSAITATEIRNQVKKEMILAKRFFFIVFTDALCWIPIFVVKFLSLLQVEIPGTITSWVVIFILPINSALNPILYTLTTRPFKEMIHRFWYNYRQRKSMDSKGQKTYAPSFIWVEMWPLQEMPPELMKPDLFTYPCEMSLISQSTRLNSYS
PTHR1 ag: PTHR1 (human) receptor agonism; Potency, µM (highest dose often 115 µM), usual class: activators; Q03431; actives 0.075% (n = 410,000); HEK293 GP2 PTHR1 cells, GloSensor cAMP luminescence, 1 h; further: nearly all actives have a fitted effect of over 55% in size
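HEK-293-derived GP2 cells expressing PTHR1 and a GloSensor cAMP reporter, 3,000/well, plated overnight, given luciferin plus IBMX (each 0.5 mM as added) for 1 h at 37 °C, then compound for 1 h at 37 °C. Luminescence was read after 15 min at room temperature.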
gsp agonist: activates gsp, the McCune-Albright syndrome mutation. actives 0.13% (n = 340,000). gsp mutant cells, cAMP HTRF, 30 min. Potency, µM (highest dose often 76.9 µM), actives largely listed as activators. AID 624287; active means well fitted activation curve with a large enough effect; inconclusive means small, poorly fitted or top-dose-only effect, or another doubt; inactive means no such curve, though single readings can be large or run the other way; cell line not stated here;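 further: phosphodiesterase inhibitor Ro 20-1724 added with compounds to block cAMP breakdown; nearly all actives have a fitted effect of over 60% in size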
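Cells stably selected in G418 were plated at 2000/well, grown 16-24 hr, then given compounds in DMSO with the PDE inhibitor […] (300 uM solution added) for 30 min at 37C; cAMP was read by HTRF.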
RXFP1 ag: activates the human relaxin receptor RXFP1. HEK293T-RXFP1 cAMP TR-FRET, 30 min; response scale: percent of porcine relaxin response, buffer zero. actives 0.3% (n = 370,000). AID 2676. Potency, µM (highest dose often 57.5 µM), actives largely listed as activators; further: nearly all actives have a fitted effect of over 60% in size
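HEK293T cells stably expressing RXFP1 were pretreated with the PDE4 inhibitor Ro 20174, exposed to compounds for 30 min at 37C, lysed, and cAMP was read by TR-FRET. Data normalized to buffer (basal) and 29 nM porcine relaxin (100%).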
gsp antagonist: antagonists of gsp mutant (McCune-Albright syndrome). gsp-mutant cells, cAMP HTRF, 30 min. Potency, µM (doses to about 76.9 µM), actives largely listed as inhibitors. actives 0.4% (n = 340,000); calls by dose curve; cell line not stated here;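 further: intracellular cAMP measured with PDE inhibitor Ro 20-1724 present during compound exposure; nearly all actives have a fitted effect of over 65% in size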
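HTRF cAMP read-out (cAMP-d2 plus anti-cAMP antibody-K in lysis buffer, 30 min RT). Before lysis, cells are exposed to compounds with […] for 30 min at 37C in DPBS containing Ca/Mg, BSA and Tween 20.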
Large screens that a line does not name were inactive. Unless noted, the call rests on the fitted dose curve; in most records, active means well fitted curve in the direction sought with a large enough effect; inconclusive means small, poorly fitted or top-dose-only effect, or another doubt; inactive means no such curve, though single readings can be large; an effect the other way counts as inactive or inconclusive.

Cn1c(=O)c2[nH]c(COc3ccccc3)nc2n(C)c1=O	gsp agonist 3.2µM (no result: RXFP1 ag)
Cc1cccc(OCCn2c(-c3ccco3)nc3ccccc32)c1	gsp antagonist 35.5µM
O=C(NCC1(c2ccccc2)CCCC1)C(=O)Nc1cccc(Br)c1	none (no result: gsp agonist, gsp antagonist)
O=C1/C(=C/c2cccs2)SC(=S)N1N1CCOCC1	RXFP1 antag -96
COc1ccc(CCNc2nc(-c3ccc(O)cc3)cs2)cc1OC	gsp antagonist 35µM
CCc1ccc(Sc2cc(C(=O)O)c3ccccc3n2)cc1	RXFP1 ag inconclusive (no result: gsp agonist, gsp antagonist)
COc1ccc(NC(=O)c2ccc(NC(=O)CCS(=O)(=O)c3cccs3)cc2)cc1	RXFP1 antag -97
Cc1cc(OCC(=O)NCC(c2cccs2)N2CCOCC2)ccc1C(C)C (centres undefined)	none
COc1ccc(-c2nc(CS(=O)CC(=O)NCc3ccc(F)cc3)c(C)o2)cc1OC (centres undefined)	none (no result: gsp agonist, gsp antagonist)
NC(=O)N[C@@H](CCC(=O)O)C(=O)O	none (no result: PTHR1 ag, gsp agonist, RXFP1 ag, gsp antagonist)
CCOc1ccccc1CNC(=O)c1ccc2c(c1)sc1nc(-c3cccc(OC)c3)cn12	none (no result: gsp agonist, gsp antagonist)
Cc1ccc(-c2nc(NCc3cccnc3)c3ccccc3n2)cc1	gsp antagonist 35µM
Cc1cccc(C)c1NC(=O)Cn1c(=O)n(Cc2ccco2)c(=O)c2ccc(C(=O)NC3CCCC3)cc21	none (no result: RXFP1 antag, gsp agonist, gsp antagonist)
Cn1c(=O)c2sccc2n2c(CCCC(=O)NCc3ccco3)nnc12	gsp agonist inconclusive, RXFP1 ag 14µM
O=C(Cn1ncc2c1-c1ccccc1OC2)N1CCN(c2ccccc2)CC1	none (no result: RXFP1 antag, gsp agonist, gsp antagonist)
CC(C)NC(=O)Cn1cnc2c1c(=O)n(C)c(=O)n2C	none
Cc1cccc(NC(=O)CN2CCc3cc4c(cc3C2C)OCCCO4)c1 (centres undefined)	none
CC(C)c1cnc2c(c1SCC(=O)NC(C)(C)C)c(=O)n(C)c(=O)n2C	none (no result: gsp agonist, gsp antagonist)
CC1CCCCN1C(=O)c1cccc(NC2=C(Cl)C(=O)N(Cc3ccccc3)C2=O)c1 (centres undefined)	gsp antagonist 28.2µM
CC(NCC(=O)NC(=O)NC1CCCC1)c1ccc(Cl)cc1Cl (centres undefined)	RXFP1 antag -63
COc1cc(NC(=O)c2cc3ccccc3cc2O)c(OC)cc1Cl	gsp agonist inconclusive, gsp antagonist 20µM
Cc1c(N)cccc1C(F)(F)F	none (no result: PTHR1 ag, gsp agonist, RXFP1 ag, gsp antagonist)
COc1ccc(CN2CCN(C(c3ccc(F)cc3)c3ccc(F)cc3)CC2)c(OC)c1OC	RXFP1 antag -106, gsp antagonist inconclusive (no result: gsp agonist, RXFP1 ag)
Cc1c(/C=N/Nc2nc3ccccc3[nH]2)c2ccccc2n1C	gsp antagonist 40µM
COc1ccc(C2=Nc3ccc(OC(F)(F)F)cc3NC(c3cccnc3)=N2)cc1	none (no result: gsp agonist, gsp antagonist)
CCOC(=O)C(C(=O)Nc1ccccc1)C1CCCCC1 (centres undefined)	none
Cc1nn(Cc2ccc(Cl)cc2)c(C)c1NC(=O)c1cc(-c2ccco2)on1	none (no result: RXFP1 antag)
C#Cc1cccc(NC(=O)c2ccc3c(c2)C(=O)N(Cc2cccnc2)C3=O)c1	RXFP1 antag -88, gsp antagonist 40µM
CCc1ccccc1NS(=O)(=O)c1ccc2[nH]cc(C(=O)N3CCCCC3)c(=O)c2c1	none (no result: gsp agonist, gsp antagonist)
O=C(CCCCCNc1nc(=S)[nH]c2ccccc12)NCCC1=CCCCC1	RXFP1 antag -63
N#C/C(=C(/O)C(Cl)(Cl)Cl)c1nc2ccccc2[nH]1	gsp antagonist 28µM
COc1ccc(CN(CC(=O)NCCC(C)C)C(=O)CCC(=O)Nc2nccs2)cc1	RXFP1 antag -69
O=c1c2ccccc2nc(-c2ccc(Cl)cc2)n1CCCCOc1ccc(F)cc1	none (no result: gsp agonist, gsp antagonist)
CN1C2CCC1CC(NC(=O)n1c(=O)[nH]c3ccccc31)C2 (centres undefined)	none (no result: PTHR1 ag, gsp agonist, RXFP1 ag, gsp antagonist)
Cc1ccc(CNC(=O)CCCc2nnc3n(C)c(=O)c4sccc4n23)cc1	RXFP1 ag inconclusive (no result: gsp agonist, gsp antagonist)
CCC(=O)Nc1ccc(NC(=O)CSc2nc3c(c(=O)n(C)c(=O)n3C)n2CC)cc1	RXFP1 ag 16µM
CC(C)Oc1ccc(CNS(=O)(=O)c2ccc3c(c2)C(C)(C)C(=O)N3C)cc1	none (no result: RXFP1 antag, gsp agonist, gsp antagonist)
COc1ccc(N(Cc2cccs2)C(=O)COc2cc(C)c(Cl)c(C)c2)cc1	RXFP1 antag -69 (no result: gsp agonist, gsp antagonist)
COc1cc(OC)cc(C(=O)Nc2ccc3c(c2)N(C2CCCC2)C(=O)c2ccccc2S3)c1	none (no result: gsp agonist, gsp antagonist)
CC1(C(=O)N/N=C/c2c(F)c(F)c(F)c(F)c2F)CC1(Cl)Cl (centres undefined)	RXFP1 antag -68 (no result: RXFP1 ag)
Cc1nc2c(C(=O)NCCC(C)C)c[nH]n2c(=O)c1Cc1ccccc1F	RXFP1 antag -101, gsp antagonist 20µM
COc1ccc(CCNc2nc(-c3ccncc3)cs2)cc1OC	none
COc1ccc(-n2c(=S)[nH]c3cc(C(=O)NCc4ccccc4)ccc3c2=O)c(OC)c1	gsp antagonist 20µM
CCc1cccc(C)c1NC(=O)CN1C(=O)c2c(c3ccccc3n2C)C1c1ccc(OC)cc1 (centres undefined)	none (no result: gsp agonist, gsp antagonist)
COc1ccc(/C=C/CN2CCCC(CO)(Cc3cccc(Cl)c3)C2)cc1 (centres undefined)	RXFP1 antag -69, gsp agonist inconclusive
O=C(O)Cn1cnnn1	none (no result: PTHR1 ag, gsp agonist, RXFP1 ag, gsp antagonist)
CCOC(=O)c1ccc(NC(=O)c2ccc3c(c2)C(=O)N(Cc2cccnc2)C3=O)cc1	gsp agonist inconclusive, gsp antagonist 35µM
COc1ccc(/C=C2\SC(=O)N(CCC(=O)Nc3ccccc3)C2=O)cc1OC	gsp agonist inconclusive, gsp antagonist inconclusive
CC(CNC(=O)CCc1cn(Cc2ccccc2Cl)c2ccccc12)c1ccccc1 (centres undefined)	none (no result: gsp agonist, gsp antagonist)
COc1ccc(NC(=O)CSc2nnnn2C)cc1S(=O)(=O)N1CCCCC1	RXFP1 antag -82
C=CCc1cc(Cl)ccc1OCCOCCNC(C)CC (centres undefined)	RXFP1 antag inconclusive
Cc1ccc(-c2nnc(Nc3ccc4c(c3)OCO4)c3ccccc23)cc1S(N)(=O)=O	gsp antagonist 28µM
COC(=O)c1ccc(NC(=O)CC2C(=O)N(c3ccc(F)cc3)C(=O)N2Cc2ccc(OC)cc2)cc1 (centres undefined)	none (no result: gsp agonist, gsp antagonist)
CCCn1c(SCC(=O)Nc2ccc(NC(C)=O)cc2)nc2c1c(=O)n(C)c(=O)n2C	gsp agonist 18µM, RXFP1 ag inconclusive
CCOC(=O)c1c(-c2ccc(C)cc2)csc1NC(=O)c1cc(=O)c2cc(C)ccc2o1	PTHR1 ag 4µM (no result: gsp agonist, gsp antagonist)
Cc1ccc(-c2nnc(N3CCN(c4ccccn4)CC3)c3ccccc23)cc1	RXFP1 antag inconclusive, gsp antagonist 40µM
COc1cc(C(=O)Nc2ccc(C)cn2)ccc1OCC(=O)N1CCOCC1	none
Cn1c2ccccc2c2cc(/C=N/NC(=O)c3cc(O)ccc3O)ccc21	RXFP1 antag -112
COc1ccc(C(=O)Nc2nc3c(s2)CCCC3)cc1Cl	RXFP1 antag -71 (no result: gsp agonist, gsp antagonist)
Cc1nc2nc(SCC(=O)NCCc3ccc(Cl)cc3)nn2c(C)c1Cc1ccccc1	none (no result: gsp agonist, gsp antagonist)
COc1ccc(N(CC(=O)N2CCN(c3ccccc3)CC2)S(=O)(=O)c2c(C)nn(C)c2C)cc1	none (no result: RXFP1 antag, gsp agonist, gsp antagonist)
COc1ccc(/C=C/c2nc(-c3ccccc3O)n[nH]2)cc1OC	RXFP1 antag -100
CCN(CC)S(=O)(=O)c1cccc(NC(=O)COc2ncnc3sccc23)c1	gsp agonist 25µM, RXFP1 ag inconclusive
